Residue numbers refer to the chain shown, from its start.

The target of one experiment is T1, SALL4 ZFC4 R900W (HT-SELEX) (Mus musculus, UniProt Q8BX22 870-940, R900W).
T1 sequence: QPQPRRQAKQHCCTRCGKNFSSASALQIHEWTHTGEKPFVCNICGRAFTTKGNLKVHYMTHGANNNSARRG
Briefly: HT-SELEX; high values mean tight binding. The note with it: protein: recombinant; vector His6-GST; dsDNA, one strand shown. In short, it runs like this:
(§1)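 A 100 µl reaction of 10 mM Tris–HCl pH 7.5, 50 mM NaCl, poly(dI-dC) and DTT held purified recombinant mouse SALL4 zinc finger cluster 4 (residues 870–940, 1 µg) and library DNA (1.5 µg first cycle, 200 ng later) for 10 min at room temperature. Complexes captured on Ni2+ beads were washed, PCR-amplified and reselected for up to 6 cycles, in triplicate, then MiSeq-sequenced and scanned for 6-mers. Binding signal is the read fraction of each canonical k-mer expressed as fold change over the initial random library.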
As to AATGGT, the binding signal was 1.35 ± 0.0595 fold-change vs cycle 0.

Consider CAATCA, for which the binding signal amounted to 1.41 ± 0.0553 fold-change vs cycle 0.

Consider GCACAA, for which the binding signal is 0.507 ± 0.00524 fold-change vs cycle 0.

Regarding ACCACA, the binding signal stood at 0.793 ± 0.0317 fold-change vs cycle 0.

For the sequence TAATCA, the binding signal stood at 2.13 ± 0.0839 fold-change vs cycle 0.

For AGAACT, the binding signal amounted to 1.545 ± 0.00829 fold-change vs cycle 0.

In the case of GGAGGA, the binding signal was 0.669 ± 0.0435 fold-change vs cycle 0.

Take AGCTCA: the binding signal came out at 0.773 ± 0.0155 fold-change vs cycle 0.

Consider GAAGCC, for which the binding signal worked out at 0.3714 ± 0.00344 fold-change vs cycle 0.

Take AAAGCA: the binding signal was found to be 1.13 ± 0.0246 fold-change vs cycle 0.

CAGAAA: the binding signal was 1.18 ± 0.0406 fold-change vs cycle 0.

For the sequence GCTAAA, the binding signal was found to be 1 ± 0.0491 fold-change vs cycle 0.

As for CACACA, the binding signal stood at 0.777 ± 0.0199 fold-change vs cycle 0.

On to AAGGAA, for which the binding signal amounted to 1.66 ± 0.0995 fold-change vs cycle 0.

GTTCGA: the binding signal stood at 0.724 ± 0.0149 fold-change vs cycle 0.

As to AATGGC, the binding signal was 0.534 ± 0.0101 fold-change vs cycle 0.

Turning to ACAGAG, the binding signal worked out at 0.916 ± 0.013 fold-change vs cycle 0.

As for TGCTAA, the binding signal came to 1.24 ± 0.0475 fold-change vs cycle 0.

For the sequence ACATTG, the binding signal turned out to be 1.29 ± 0.0215 fold-change vs cycle 0.

In the case of AACAGG, the binding signal came out at 0.937 ± 0.0272 fold-change vs cycle 0.

CAGCAA: the binding signal turned out to be 0.641 ± 0.0279 fold-change vs cycle 0.

On to CATATA, for which the binding signal stood at 1.91 ± 0.115 fold-change vs cycle 0.

Consider ATAGTA, for which the binding signal came out at 2.08 ± 0.149 fold-change vs cycle 0.

On to CTCTAA, for which the binding signal worked out at 1.39 ± 0.103 fold-change vs cycle 0.

In the case of AGATTG, the binding signal came to 1.41 ± 0.0315 fold-change vs cycle 0.

Take CCTTGA: the binding signal is 1.041 ± 0.00922 fold-change vs cycle 0.

CCACAC: the binding signal worked out at 0.414 ± 0.0369 fold-change vs cycle 0.

For the sequence GTATGA, the binding signal came out at 1.49 ± 0.0331 fold-change vs cycle 0.

On to GTCGTA, for which the binding signal worked out at 0.663 ± 0.0204 fold-change vs cycle 0.

With TAACCA, the binding signal is 1.47 ± 0.047 fold-change vs cycle 0.

As to CAGATC, the binding signal is 0.849 ± 0.0155 fold-change vs cycle 0.

For the sequence AGCTGG, the binding signal was determined as 0.411 ± 0.0182 fold-change vs cycle 0.

As to GTCTGA, the binding signal came out at 0.884 ± 0.0322 fold-change vs cycle 0.

Take AGCATC: the binding signal is 0.804 ± 0.0378 fold-change vs cycle 0.

With CGTTAC, the binding signal was 0.932 ± 0.0341 fold-change vs cycle 0.

Consider TCTCAA, for which the binding signal was found to be 1.413 ± 0.011 fold-change vs cycle 0.

Regarding ACATCC, the binding signal was determined as 0.969 ± 0.0252 fold-change vs cycle 0.

Turning to AGGAGG, the binding signal turned out to be 0.701 ± 0.0545 fold-change vs cycle 0.

For AGACAT, the binding signal turned out to be 1.45 ± 0.0615 fold-change vs cycle 0.

Take ACTTAA: the binding signal stood at 2.12 ± 0.103 fold-change vs cycle 0.

For the next experiment, the target named is T2, SALL4 ZFC4 G921D (HT-SELEX) (Mus musculus, UniProt Q8BX22 870-940, G921D).
T2 sequence: T1 sequence with W31R, G52D
Briefly: HT-SELEX; high values mean tight binding. The note with it: protein: recombinant; vector His6-GST; dsDNA, one strand shown. Put shortly: as §1
Take AATGGT: the binding signal is 1.32 ± 0.061 fold-change vs cycle 0.

Regarding CAATCA, the binding signal came to 1.4 ± 0.0622 fold-change vs cycle 0.

As for GCACAA, the binding signal was determined as 0.634 ± 0.0509 fold-change vs cycle 0.

Regarding ACCACA, the binding signal came to 0.841 ± 0.0188 fold-change vs cycle 0.

With TAATCA, the binding signal was 1.88 ± 0.168 fold-change vs cycle 0.

Take AGAACT: the binding signal was 1.43 ± 0.129 fold-change vs cycle 0.

For GGAGGA, the binding signal is 0.733 ± 0.0247 fold-change vs cycle 0.

Regarding AGCTCA, the binding signal is 0.872 ± 0.0134 fold-change vs cycle 0.

Take GAAGCC: the binding signal was 0.514 ± 0.0635 fold-change vs cycle 0.

On to AAAGCA, for which the binding signal was found to be 1.14 ± 0.0213 fold-change vs cycle 0.

Regarding CAGAAA, the binding signal stood at 1.15 ± 0.0688 fold-change vs cycle 0.

For GCTAAA, the binding signal was determined as 1.03 ± 0.0278 fold-change vs cycle 0.

Consider CACACA, for which the binding signal turned out to be 0.826 ± 0.0389 fold-change vs cycle 0.

For AAGGAA, the binding signal turned out to be 1.49 ± 0.137 fold-change vs cycle 0.

With GTTCGA, the binding signal was determined as 0.821 ± 0.0291 fold-change vs cycle 0.

For the sequence AATGGC, the binding signal was 0.662 ± 0.067 fold-change vs cycle 0.

Regarding ACAGAG, the binding signal came to 0.96 ± 0.0385 fold-change vs cycle 0.

Regarding TGCTAA, the binding signal was 1.21 ± 0.0656 fold-change vs cycle 0.

As to ACATTG, the binding signal was 1.28 ± 0.0251 fold-change vs cycle 0.

On to AACAGG, for which the binding signal came to 0.942 ± 0.0148 fold-change vs cycle 0.

Consider CAGCAA, for which the binding signal came out at 0.737 ± 0.0707 fold-change vs cycle 0.

Regarding CATATA, the binding signal is 1.71 ± 0.163 fold-change vs cycle 0.

In the case of ATAGTA, the binding signal stood at 1.83 ± 0.209 fold-change vs cycle 0.

On to CTCTAA, for which the binding signal was 1.36 ± 0.0965 fold-change vs cycle 0.

AGATTG: the binding signal worked out at 1.38 ± 0.0773 fold-change vs cycle 0.

With CCTTGA, the binding signal was found to be 1.05 ± 0.0247 fold-change vs cycle 0.

Consider CCACAC, for which the binding signal was 0.516 ± 0.0626 fold-change vs cycle 0.

In the case of GTATGA, the binding signal was 1.38 ± 0.0706 fold-change vs cycle 0.

As to GTCGTA, the binding signal was 0.752 ± 0.0439 fold-change vs cycle 0.

In the case of TAACCA, the binding signal worked out at 1.37 ± 0.0838 fold-change vs cycle 0.

Take CAGATC: the binding signal stood at 0.964 ± 0.0486 fold-change vs cycle 0.

On to AGCTGG, for which the binding signal is 0.522 ± 0.0592 fold-change vs cycle 0.

Turning to GTCTGA, the binding signal amounted to 0.945 ± 0.0454 fold-change vs cycle 0.

Regarding AGCATC, the binding signal stood at 0.887 ± 0.0448 fold-change vs cycle 0.

Regarding CGTTAC, the binding signal came to 0.941 ± 0.0136 fold-change vs cycle 0.

Consider TCTCAA, for which the binding signal turned out to be 1.34 ± 0.061 fold-change vs cycle 0.

Take ACATCC: the binding signal was 0.991 ± 0.0197 fold-change vs cycle 0.

For the sequence AGGAGG, the binding signal was 0.762 ± 0.023 fold-change vs cycle 0.

AGACAT: the binding signal amounted to 1.37 ± 0.0528 fold-change vs cycle 0.

In the case of ACTTAA, the binding signal stood at 1.85 ± 0.222 fold-change vs cycle 0.

The record behind these values is paper PMC9838217, “Structure of SALL4 zinc finger domain reveals link between AT-rich DNA binding and Okihiro syndrome”.
